# About 83,000 compounds went through this panel and 20% of them were active in at least one assay; those are over-represented in the sample as a whole.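 The endpoint reported here, percent growth, reads 100 for growth as untreated, 0 for no net growth and -100 for all cells dead.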 Values without a mark were called inactive. The source made the active and inactive calls. Rule for the calls: active = growth percent below 10; inactive = the rest.
# Experiments:
# Experiment in all cases: NCI-60 one-dose screen, 48 h (100 = growth as untreated, 0 = no growth, -100 = all killed)
# Details in all cases: 10 µM unless noted
# BT-549 breast = test system: BT-549 breast
# MDA-MB-435 melanoma = test system: MDA-MB-435 melanoma
# SW-620 colon = test system: SW-620 colon
# MCF7 breast = test system: MCF7 breast
# HCT-116 colon = test system: HCT-116 colon
# HCC-2998 colon = test system: HCC-2998 colon
# KM12 colon = test system: KM12 colon
SMILES,growth (BT-549 breast),growth (MDA-MB-435 melanoma),growth (SW-620 colon),growth (MCF7 breast),growth (HCT-116 colon),growth (HCC-2998 colon),growth (KM12 colon)
O=C1N/C(=N/O)S/C1=C/c1cn(-c2ccccc2)nc1-c1ccccc1,92.3%,106%,107%,82.2%,82.4%,126%,86.4%
COc1cc(NC(=O)c2cccc(-c3cc(=O)c4c(O)c(OC)c(OC)cc4o3)c2)cc(OC)c1OC,7% (active),65.4%,73.3%,49.4%,44.8%,66%,53.9%
c1ccc2c(c1)ncn2-c1nc2ccccc2n2c1nc1ccccc12,91.6%,102%,78.4%,7.93% (active),67.2%,20.5%,47.7%
CN1CCN(C(=O)[C@@]2(C)CC[C@]3(C)CC[C@]4(C)C(=CC[C@@H]5[C@@]6(C)C/C(=C/c7ccncc7)C(=O)C(C)(C)[C@@H]6CC[C@]54C)[C@@H]3C2)CC1,55.6%,44.6%,31.6%,23.3%,12%,58.1%,36.6%
CS(=O)(=O)c1ccc(-c2nc3cc(Cl)ccc3n2CC(=O)NO)cc1,97.6%,106%,96.2%,81.3%,103%,115%,93.9%
C=C(C)[C@@H]1CC[C@]2(CO)CC[C@]3(C)[C@H](CC[C@@H]4[C@@]5(C)C=C(C#N)C(=O)C(C)(C)[C@@H]5CC[C@]43C)[C@@H]12,29.3%,17.8%,5.54% (active),1.77% (active),10.5%,8.97% (active),6.43% (active)
COc1ccc(/C=C(\C#N)n2nnc3cc(F)c(F)cc32)c(OC)c1OC,,45.7%,62%,27.2%,52.9%,114%,67.8%
COc1ccc(OC)c(Nc2nc3nonc3nc2Nc2cccc(Br)c2)c1,,14.9%,11.7%,5.95% (active),10.9%,25%,7.96% (active)
COC(=O)c1ccc(CSc2nnc(-c3ccncc3)o2)cc1,104%,106%,108%,96.6%,97.6%,110%,109%
Cc1cnc(Nc2ccc(OCCN3CCCC3)cc2)nc1NCc1ccco1,,84.1%,67.5%,50.8%,40.5%,87%,22.7%
CS(=O)(=O)c1ccc(N/N=C/c2c(-c3ccc(S(C)(=O)=O)cc3)[nH]c3ccc(F)cc23)cc1,23.9%,40.3%,59.7%,18.9%,27.1%,52.3%,29.2%
CC(C)n1nc(C#Cc2cccc(NC(=O)c3cccc(C(F)(F)F)c3)c2)c2c(N)ncnc21,9.72% (active),2.12% (active),1.28% (active),14.4%,-50.6% (active),2.89% (active),3.28% (active)
COc1cc2oc(-c3cccc(C(=O)Nc4ccc(C#N)cc4)c3)cc(=O)c2c(O)c1OC,44.7%,68.3%,78%,48.5%,55.5%,83.1%,38.9%
CCCn1nc(-c2ccccc2)c2c(-c3ccccc3)onc2c1=O,71.5%,8.42% (active),43.5%,40.9%,58.9%,85.3%,60%
COc1ccc(C(=O)/C=C/c2cc3c(c(OC)c2)OCC(=O)N3)cc1,,26.2%,14.7%,31.5%,11.8%,67.9%,14.7%
COc1ccc(NC(=O)C(=O)c2c[nH]c3ccc(F)cc23)cc1,,95.5%,99.9%,86.3%,79.1%,109%,94.5%
COc1ccc(-c2nc3sc4c(c3c(=O)[nH]2)CCCC4)c2ccccc12,,-70.3% (active),18.9%,9.63% (active),10.7%,12.3%,7.22% (active)
Cc1nc(C)c(-c2nn3c(-c4cccc(F)c4)nnc3s2)s1,,95.2%,96.8%,99.8%,,105%,99%

SMILES,growth (BT-549 breast),growth (MDA-MB-435 melanoma),growth (SW-620 colon),growth (MCF7 breast),growth (HCT-116 colon),growth (HCC-2998 colon),growth (KM12 colon)
Nc1c(C(=O)c2ccc(Cl)s2)sc2nc3c(cc12)CCCC3,,119%,106%,41.3%,105%,111%,96.6%
Clc1ccc2c(NCCCN3CCN(c4nc(-n5ccnc5)nc5ccccc45)CC3)ccnc2c1,67.6%,71.2%,-52.9% (active),-29.3% (active),72.8%,95.7%,87.8%
C=C(C)[C@@H]1CC[C@]2(CN)CC[C@]3(C)[C@H](CC[C@@H]4[C@@]5(C)CCC(N)[C@@](C)(CO)[C@@H]5CC[C@]43C)[C@@H]12 (stereo not given in full),80.4%,-86.7% (active),-76.5% (active),-72.2% (active),-85.5% (active),-53.6% (active),-72.1% (active)
COc1ccc(OC)c(Nc2nc3nonc3nc2Nc2cc(OC)ccc2OC)c1,,43.1%,57.3%,65.7%,17.6%,56.7%,67.4%
CS(=O)(=O)c1ccc(-c2[nH]c3ccc(F)cc3c2/C=N/O)cc1,91%,99.6%,110%,82.9%,87.9%,110%,101%
CC[C@@H](C[C@H](CCO)c1ccccc1)c1cc2ccccc2o1,,102%,89.6%,117%,76.6%,109%,88.7%
c1ccc2c(c1)nc(-n1ccnc1)c1nc3ccccc3n12,45.5%,76.1%,65.7%,62.5%,52.5%,76%,64.9%
Clc1ccc2c(NCCCN3CCN(c4nc(N5CCOCC5)nc5ccccc45)CC3)ccnc2c1,59.3%,-86.5% (active),-20.3% (active),-3.49% (active),-0.752% (active),-57.5% (active),25%
Cc1c(C(=O)O[C@H]2[C@@H]3[C@H](C)CC[C@H]3[C@]3(C)O[C@@]2(C2CCCCC2)C[C@H]3OC(=O)CO)ccc2ccccc12,,39%,18.7%,3.27% (active),3.42% (active),5.5% (active),27.9%
CC(C)(C)CC(C)(C)Nc1c(-c2ccc(-c3ccccc3)cc2)nc2cnccn12,95%,82.7%,97.1%,82.3%,59.8%,93.7%,79.9%
Nc1c(C(=O)c2ccccc2)nnc2ncnn12,,110%,106%,97.2%,105%,97.6%,105%
C[C@H]1[C@H](C)CC[C@]2(C(=O)N3CCN(C)CC3)CC[C@]3(C)C(=CC[C@@H]4[C@@]5(C)C/C(=C/c6cccnc6)C(=O)C(C)(C)[C@@H]5CC[C@]43C)[C@H]12,-81.2% (active),-65.1% (active),-49.9% (active),-73.8% (active),-88.2% (active),-92.3% (active),-89.3% (active)
O=C(Nc1cccc2[nH]c(C(F)(F)F)nc12)c1cc(Cl)ccc1Cl,,33.3%,42.4%,16.7%,25.7%,33.8%,20%
COc1ccc(-n2ncn(CCCCCCn3cnn(-c4ccc(OC)cc4)c3=O)c2=O)cc1,101%,102%,95.2%,92.7%,94.5%,110%,97%
CO[C@H]1/C=C/O[C@@]2(C)Oc3c(C)c(O)c4c(c3C2=O)C(=O)C(/C=N/N(c2ccccc2)c2ccccc2)=C(NC(=O)/C(C)=C\C=C\[C@H](C)[C@H](O)[C@@H](C)[C@@H](O)[C@@H](C)[C@H](OC(C)=O)[C@@H]1C)C4=O,,-17.4% (active),2.36% (active),2.54% (active),0.555% (active),-70.4% (active),-23.9% (active)
Cn1cc(Nc2nccc(-c3ccc(N4CCCC4)c(C#N)c3)n2)cn1,37.7%,0.731% (active),14.2%,27.3%,11.5%,59.8%,31.6%
CC1(C)C(=O)/C(=C\c2cccnc2)C[C@]2(C)[C@H]3CC=C4[C@@H]5C[C@@](C)(C(=O)O)CC[C@]5(C)CC[C@@]4(C)[C@]3(C)CC[C@@H]12,96.6%,103%,107%,87.7%,91.9%,108%,99.2%
